Source: PubChem BioAssay (several laboratories)
Mtb BioA inh = blocks M. tuberculosis BioA enzyme activity. purified M. tuberculosis BioA enzyme, plate reader. inhibition, % at 9.99 µM. 360,000 compounds, 0.096% hits. AID 602481; in the data active means inhibition above about 40%; inconclusive means no clear call, values can overlap the other calls
Mtb betalactam = beta-lactam sensitization of Mtb H37Rv | M. tuberculosis H37Rv growth with meropenem, percent inhibition | inhibition, % at 25 µM | 330,000 compounds, 0.27% hits | AID 434955; call rule not given here;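 further: growth measured after seven days incubation then overnight dye step; 0% = bacteria only wells and 100% = bacteria with antibiotic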
PfHsp40 rescue = restores yeast growth despite PfHsp40 toxicity; AID 504582; 340,000 compounds, 0.68% hits; growth rescue, % at 12.5 µM; S. cerevisiae expressing PfHsp40, growth rescue, ATP luminescence; in the data active means growth rescue above about 28%, passing the limit was not always enough; inconclusive means no clear call, values can overlap the other calls;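 further: yeast W303a lacking pdr1 and pdr3 grown in galactose medium; growth measured after three days at 30 °C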
ugtP null kill = growth inhibition of S. aureus ugtP deletion strain | AID 1259309 | growth inhibition, % (test concentration not listed) | 330,000 compounds, 0.54% hits | S. aureus RN4220 ugtP deletion, OD600 growth, 16 h; in the data active means growth inhibition above about 68%;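 further: plate controls were untreated wells for no effect and antibiotic for full effect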
RN4220 kill = kills Staphylococcus aureus RN4220; S. aureus RN4220 growth, OD600, 16 h; inhibition, % (no concentration beside the values); 330,000 compounds, 0.33% hits; AID 1259311; in the data active means inhibition above about 85%;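 further: plate controls were untreated cells for no effect and reference antibiotic for full effect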
Numbers without * were called inactive; ? = inconclusive; · = not tested or not shown. Only some compounds are listed: those with a hit (about 0.9% of all), similar ones and a draw of the others.

SMILES	Mtb BioA inh	Mtb betalactam	PfHsp40 rescue	ugtP null kill	RN4220 kill
CN1CCC(=O)N(C(CN=[N+]=[N-])Cc2ccccc2)CC1 (stereo not given)	·	·	·	11	7
CCOC(=O)[C@]12Cc3cc4c(cc3C1N(Cc1ccccc1)C(=O)c1ccccc12)OCO4 (stereo not given in full)	·	·	·	-9	-3
CCC(=O)N1CC2(CC(c3cccc(NC(=O)CC(c4ccccc4)c4ccccc4)c3)=NO2)CC1C(N)=O (stereo not given)	·	·	·	-2	0
CCCCN1C(N)=NCC1Cc1ccc(O)cc1 (stereo not given)	·	·	·	-2	-1
O=c1c2ccccc2nc(C=Cc2cccc([N+](=O)[O-])c2)n1CCO	·	·	·	-11	2
CC(=O)Oc1cc2cccc(OC(C)=O)c(=O)c2c(OC(C)=O)c1OC(C)=O	0	0	158*	3	20
CCCCC(=O)NNC(=S)NC(=O)c1ccc(C)cc1	·	86	95*	10	37
O=C(Nn1c(SCc2ccccc2F)nc2ccsc2c1=O)c1ccccc1	1	6	0	37	65
CC(C)(C)OC(=O)NCCCCCNC(=O)c1[nH]cnc1C(=O)NC(Cc1ccccc1)C(=O)OCc1ccccc1 (stereo not given)	·	·	·	-24	0
COC(CC=CC(O)C(C)OCc1ccccc1)OC (stereo not given)	·	·	·	-1	5
Cn1nc(C(=O)Nc2cc(Cl)ccc2N2CCCC2)c2ccccc2c1=O	0	3	0	100*	100*
CC1CC(C)CN(S(=O)(=O)c2ccc(C(=O)Nc3nnc(-c4cccs4)o3)cc2)C1 (stereo not given)	-1	93	-1	100*	100*
CCOC(=O)c1c(C(F)(F)F)cc(-c2ccc(F)cc2)nc1C	·	-1	0	94*	1
Cc1ccc(C)c(NC(=S)NNC(=O)c2csc3c2CCCC3)c1	3	10	42*	21	6
CCCCCCCCCCCCCCCC[n+]1cccc2ccccc21	·	17	6	97*	99*
CC(C)(C)C1COC(=O)C(NC(=O)OCC2c3ccccc3-c3ccccc32)CC=CCC(CC(=O)N(CCO)Cc2ccccc2)C(=O)N1 (stereo not given)	·	·	·	-2	2
COc1ccc(CNC(=S)NCc2ccc(OC(C)C)cc2)cc1	0	-1	0	-8	-3
CC(C)N1CCN(c2ccc(OCC3COC(Cn4cncn4)(c4ccc(Cl)cc4Cl)O3)cc2)CC1 (stereo not given)	·	·	226*	·	·
O=C(NC1CC1)C1=CC(c2csc3ccccc23)CC(OCc2ccc(CO)cc2)O1 (stereo not given)	·	·	·	1	1
COC(=O)C1=C(c2ccc(Cl)c(C(F)(F)F)c2)CC2CCC1N2C(=O)NCCNC(C)=O (stereo not given)	·	·	·	5	6
Nc1ccc(OCCCc2c(N)nc(N)nc2N)cc1	-1	-11	48*	·	·
COc1ccccc1CNC(=O)CSc1ccc(-c2ccccn2)nn1	·	-3	314*	7	3
CCCCCCCCOC(=O)c1c(CSC(=N)N)n(C)c2cc(Br)c(OC(C)=O)cc12	-1	94	·	101*	100*
O=C(CN1C(=O)CC(c2ccccc2)=Nc2ccccc21)NCc1ccccc1	0	1	119*	5	8
O=C(O)CCC(=O)c1ccc2sc3ccccc3c2c1	·	·	122*	·	·
SMILES	Mtb BioA inh	Mtb betalactam	PfHsp40 rescue	ugtP null kill	RN4220 kill
CCOC(=O)c1ccc(N2CCCCC2)c(NS(=O)(=O)c2cccc(C(F)(F)F)c2)c1	-2	4	0	88*	1
CCn1cc(C(=O)O)c(=O)c2cc(F)c(N3CCN(C(=S)NC(=O)c4ccc(Br)cc4)CC3)cc21	0	?	1	·	·
Cc1ccc(CNC(=O)C2COc3ccccc3O2)cc1 (stereo not given)	·	12	103*	8	1
CCSc1nc(-c2ccccc2)nc2c1CCCC2	2	4	-2	88*	4
Oc1ccc(-[n+]2c(-c3ccccc3)cc(-c3ccccc3)cc2-c2ccccc2)cc1	4	99	3	·	·
Cc1ccc(/C=C2\SC(=S)N(NS(=O)(=O)c3ccc(C)cc3)C2=O)cc1	0	10	-1	38	62
Cc1ccc(C#CC[N+]2(CC#Cc3ccc(C)cc3)CCCCC2)cc1	·	94	0	96*	4
O=C(O)c1ccc(C[n+]2c(-c3ccccc3)csc2Nc2ccccc2)cc1	·	-7	-1	10	5
Cc1ccc(-c2nc3ccccc3c(=O)n2-c2ccncc2)cc1	·	-2	1	3	2
CC1=NN(c2ccccc2)C(=O)C1C(=O)c1cc([N+](=O)[O-])cc([N+](=O)[O-])c1 (stereo not given)	·	-3	-2	2	5
CCC1=C(OC(=O)N(CC)CC)N2C(=O)OC(=NCC3CC3)[C@]2(C)C2C1=CCC1C(=O)N(C)C(=O)C12 (stereo not given in full)	·	·	·	-5	3
COc1ccc(C(C)NC(=O)CCc2ccccc2)cc1 (stereo not given)	0	-3	-2	1	2
COc1cc(C=O)c(Br)cc1OCc1ccc(C)cc1	-1	-2	2	78	-1
COC(=O)C(C)NC(=S)N1CCN(c2c(F)cc3c(=O)c(C(=O)O)cn(C4CC4)c3c2OC)CC1C (stereo not given)	·	100	0	100*	100*
COc1cc(NC(=O)c2csc(N)n2)cc(C(=O)Nc2cccc(C(F)(F)F)c2)c1	-2	3	1	-23	0
OC1c2ccccc2C(Cc2cncs2)C1Br (stereo not given)	·	·	·	-4	9
CCCCCCCc1ccc(-c2ccc(O)cc2)nc1	·	2	253*	45	11
CN(C)C=C(C(=O)c1ccc(F)cc1)S(=O)(=O)c1ccc(F)cc1	·	·	·	0	5
CCOC1OC(C(=O)O)=CC(C(C)(C)C)C1CCCO (stereo not given)	·	·	·	-2	9
O=C(C1=CC(c2ccc(Br)cc2)CC(OCc2ccc(CO)cc2)O1)N1CCN(Cc2ccccc2)CC1 (stereo not given)	·	·	·	4	16
Cc1ccc(S(=O)(=O)N2C(c3cccc(Cl)c3)CC=C(C(=O)O)C2c2ccc(F)cc2)cc1 (stereo not given)	·	·	·	46	24
CC(O)CC#Cc1ccc2oc(=O)c(-n3cc(-c4ccsc4)nn3)cc2c1 (stereo not given)	·	·	·	5	10
CC(C)(C)CN1C(=O)C(=O)NC[C@H]1Cc1ccc(O)cc1	-2	-6	-1	·	·
